In PubChem BioAssay (EPA / NIEHS):
Results filed as inconclusive are left out. Calls of active or inactive are those of the source. The calls were made as follows, unless noted: active = hit-call score of the fitted dose curve at least 0.9, where 1 is the maximum; inactive = score below 0.9.

Experiments:
[1] = read-out: Nuclear factor erythroid 2-related factor 2 (Homo sapiens) (UniProt Q16236); experiment: LTEA_HepaRG_NFE2L2: Life Technologies and Expression Analysis (LTEA) Assay for Nuclear factor erythroid 2-related factor 2 (NFE2L2) Transcription Factor using HepaRG (AID 2283527); conditions: mRNA level, 48 h; actives raise or lower the signal
How it was run: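 HepaRG, 48 h dosing, 8-pt half-log series from 100 uM in 0.5% DMSO, duplicates. Read-out: NFE2L2 mRNA by qRT-PCR (ACTB/GAPDH/POLR2A normalization). Bidirectional curve fit vs DMSO baseline.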

[2] = read-out: Signal transducer and activator of transcription 3 (Homo sapiens) (UniProt P40763); experiment: LTEA_HepaRG_STAT3: Life Technologies and Expression Analysis (LTEA) Assay for Signal transducer and activator of transcription (STAT3) using HepaRG (AID 2283529); conditions: mRNA level, 48 h; actives raise or lower the signal
How it was run: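 HepaRG, 48 h exposure, 8-pt half-log series (top 100 uM), 0.5% DMSO vehicle, duplicates. Readout: STAT3 transcript by Fluidigm qRT-PCR, housekeeping-normalized; bidirectional fit vs DMSO baseline.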

[3] = read-out: solute carrier (SLCO1B1), SLCO1B1 (gene 10599); experiment: LTEA_HepaRG_SLCO1B1: Life Technologies and Expression Analysis (LTEA) Assay for solute carrier (SLCO1B1) using HepaRG (AID 2283530); conditions: mRNA level, 48 h; actives raise or lower the signal
How it was run: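 Gain or loss of SLCO1B1 mRNA is fitted against the 0.5% DMSO vehicle in human HepaRG liver cells treated 48 h at up to 100 uM in half-log steps. Expression comes from qRT-PCR normalized to endogenous controls.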

[4] = read-out: sulfotransferase 2A1 (SULT2A1), SULT2A1 (gene 6822); experiment: LTEA_HepaRG_SULT2A1: Life Technologies and Expression Analysis (LTEA) Assay for sulfotransferase 2A1 (SULT2A1) using HepaRG (AID 2283531); conditions: mRNA level, 48 h; actives raise or lower the signal
How it was run: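 Cells were plated and cultured 48 h, switched to serum-free induction medium, then dosed in duplicate for 48 h (8 concentrations, max 100 uM). RNA was isolated and SULT2A1 expression measured by qRT-PCR; gain or loss of signal fitted relative to DMSO.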

[5] = read-out: Transforming Growth Factor (TGFA), TGFA (gene 7039); experiment: LTEA_HepaRG_TGFA: Life Technologies and Expression Analysis (LTEA) Assay for Transforming Growth Factor (TGFA) using HepaRG (AID 2283532); conditions: mRNA level, 48 h; actives raise or lower the signal
How it was run: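 qRT-PCR read-out of TGFA transcript, normalized to three housekeeping genes, fitted bidirectionally against 0.5% DMSO baseline. Human HepaRG cultures received chemicals for 48 h at eight half-log concentrations, top 100 uM.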

[6] = read-out: Transforming Growth Factor (TGFB1), TGFB1 (gene 7040); experiment: LTEA_HepaRG_TGFB1: Life Technologies and Expression Analysis (LTEA) Assay for Transforming Growth Factor (TGFB1) Transporter using HepaRG (AID 2283533); conditions: mRNA level, 48 h; actives raise or lower the signal
How it was run: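 Expression change of TGFB1 in human HepaRG cells is measured after a 48 h chemical exposure, up to 100 uM in 0.5% DMSO vehicle. Curves are fitted in both directions relative to the DMSO baseline.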

TIMP1, TIMP1 (gene 7076) = experiment: LTEA_HepaRG_TIMP1: Life Technologies and Expression Analysis (LTEA) Assay for TIMP1 using HepaRG (AID 2283534); conditions: mRNA level, 48 h; actives raise or lower the signal
How it was run: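 We dosed human liver HepaRG cultures for 48 hours with up to 100 uM test chemical and measured TIMP1 expression by qRT-PCR. Activity in either direction is fitted relative to the 0.5% DMSO vehicle.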

[7] = read-out: Tumor necrosis factor receptor 1 (TNFRSF1A), TNFRSF1A (gene 7132); experiment: LTEA_HepaRG_TNFRSF1A: Life Technologies and Expression Analysis (LTEA) Assay for Tumor necrosis factor receptor 1 (TNFRSF1A) using HepaRG (AID 2283535); conditions: mRNA level, 48 h; actives raise or lower the signal
How it was run: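 Expression of TNFRSF1A in human HepaRG liver cells was measured by qRT-PCR 48 h after chemical dosing (maximum 100 uM). Bidirectional curve fitting used 0.5% DMSO as baseline.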

[8] = read-out: Thyroid Hormone Responsive (THRSP), THRSP (gene 7069); experiment: LTEA_HepaRG_THRSP: Life Technologies and Expression Analysis (LTEA) Assay for Thyroid Hormone Responsive (THRSP) using HepaRG (AID 2283536); conditions: mRNA level, 48 h; actives raise or lower the signal
How it was run: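 qRT-PCR read-out (Fluidigm TaqMan), housekeeping-normalized (ACTB/GAPDH/POLR2A). HepaRG, 48 h chemical exposure, 8-pt half-log series from 100 uM in 0.5% DMSO, duplicates. Bidirectional curve fit vs 0.5% DMSO baseline.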

[9] = read-out: Cellular tumor antigen p53 (Homo sapiens) (UniProt P04637); experiment: LTEA_HepaRG_TP53: Life Technologies and Expression Analysis (LTEA) Assay for Tumor Protein P53 (TP53) using HepaRG (AID 2283537); conditions: mRNA level, 48 h; actives raise or lower the signal
How it was run: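 Read-out is TP53 transcript level by microfluidic qRT-PCR, normalised to three housekeeping genes and fitted bidirectionally against DMSO. Human HepaRG cells received compounds for 48 h, highest concentration 100 uM.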

[10] = read-out: UDP glucuronosyltransferase (UGT1A1), UGT1A1 (gene 54658); experiment: LTEA_HepaRG_UGT1A1: Life Technologies and Expression Analysis (LTEA) Assay for UDP glucuronosyltransferase (UGT1A1) using HepaRG (AID 2283538); conditions: mRNA level, 48 h; actives raise or lower the signal
How it was run: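 Cells are plated, cultured 48 h, switched to serum-free induction medium, then dosed 48 h at eight concentrations (max 100 uM, 0.5% DMSO). RNA is isolated and UGT1A1 expression measured by qRT-PCR; changes versus DMSO are fitted in both directions.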

[11] = read-out: UDP glucuronosyltransferase (UGT1A6), UGT1A6 (gene 54578); experiment: LTEA_HepaRG_UGT1A6: Life Technologies and Expression Analysis (LTEA) Assay for UDP glucuronosyltransferase (UGT1A6) using HepaRG (AID 2283539); conditions: mRNA level, 48 h; actives raise or lower the signal
How it was run: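 Endpoint is UGT1A6 transcript induction or loss in a human liver cell line, quantified by TaqMan qRT-PCR 48 h after dosing. Concentrations ran from 100 uM downward in half-log steps in 0.5% DMSO; activity was fitted in both directions versus vehicle.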

[12] = read-out: X-box binding protein 1 (XBP1), XBP1 (gene 7494); experiment: LTEA_HepaRG_XBP1: Life Technologies and Expression Analysis (LTEA) Assay for X-box binding protein 1 (XBP1) using HepaRG (AID 2283540); conditions: mRNA level, 48 h; actives raise or lower the signal
How it was run: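 Human HepaRG monolayers receive test chemical for 48 h across an eight-point half-log series starting at 100 uM. XBP1 mRNA gain or loss is scored against DMSO by qRT-PCR.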

[13] = LTEA_HepaRG_LDH_cytotoxicity: Cytotoxicity Assessment in the Life Technologies and Expression Analysis (LTEA) Assay (AID 2283563; active = hit-call score of the fitted dose curve at least 0.9, where 1 is the maximum)
How it was run: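 Human HepaRG hepatic cells are treated with test chemicals for 48 h at up to 100 uM in 0.5% DMSO. Cytotoxicity is scored from medium LDH against the vehicle control.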

[14] = ATG_XTT_Cytotoxicity: Cytotoxicity Assessment in the Attagene TRANS-FACTORIAL HepG2 Assay (AID 2283584; active = hit-call score of the fitted dose curve at least 0.9, where 1 is the maximum)
How it was run: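 Transfect HepG2 with GAL4-UAS reporter units, dose compound, incubate 24 h, then measure viable cell number by XTT. Fit concentration response against DMSO baseline.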

[15] = target: Cellular tumor antigen p53 (Homo sapiens) (UniProt P04637); experiment: TOX21_p53_BLA_p2_ratio: Tox21 HCT-116 p53 Agonism Beta-lactamase Assay, Ratio, Phase 2 (AID 2283592; active = hit-call score of the fitted dose curve at least 0.9, where 1 is the maximum)
How it was run: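 Cleaved-to-uncleaved substrate ratio (460 vs 530 nm) measured in HCT116 cells with an inducible beta-lactamase reporter linked to p53 activity. Compounds incubated 16 h at 37C before 2 h room-temperature CCF4-AM loading.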

[16] = TOX21_p53_BLA_p3_viability: Viability Assessment in the Tox21 HCT-116 p53 Agonism Beta-lactamase Assay, Phase 3 (AID 2283593; active = hit-call score of the fitted dose curve at least 0.9, where 1 is the maximum;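 also: cells exposed to compound for 16 h before reading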)
How it was run: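 HCT116 cells, 4000/well, dosed 5 h after plating by pin transfer (217-fold dilution from DMSO stock) and incubated 16 h at 37C, 5% CO2. Viability read as ATP luminescence with CellTiter-Glo after 30 min at room temperature.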

[17] = target: Cellular tumor antigen p53 (Homo sapiens) (UniProt P04637); experiment: TOX21_p53_BLA_p3_ratio: Tox21 HCT-116 p53 Agonism Beta-lactamase Assay, Ratio, Phase 3 (AID 2283596; active = hit-call score of the fitted dose curve at least 0.9, where 1 is the maximum)
How it was run: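 Cells were seeded at 4000/well, rested 5 h at 37C, then dosed with DMSO compound solutions (217-fold dilution) for 16 h. CCF4-AM substrate was loaded for 2 h at room temperature, and the 460/530 nm emission ratio was fitted for gain of signal versus DMSO.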

[18] = read-out: succinate dehydrogenase complex iron sulfur subunit B (SDHB), SDHB (gene 6390); experiment: LTEA_HepaRG_SDHB: Life Technologies and Expression Analysis (LTEA) Assay for succinate dehydrogenase complex iron sulfur subunit B (SDHB) using HepaRG (AID 2283528); conditions: mRNA level, 48 h; actives raise or lower the signal
How it was run: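 Readout is SDHB transcript level by qRT-PCR, normalised to three housekeeping genes and fitted bidirectionally against 0.5% DMSO vehicle. Human HepaRG cells were treated for 48 h at up to 100 uM.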

[19] = TOX21_p53_BLA_p2_viability: Viability Assessment in the Tox21 HCT-116 p53 Agonism Beta-lactamase Assay, Phase 2 (AID 2283591; active = hit-call score of the fitted dose curve at least 0.9, where 1 is the maximum;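 also: compound exposure lasted 16 h at 37 °C; actives lower the ATP signal meaning cytotoxicity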)
How it was run: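 HCT116 p53-bla cells, 4000/well, dosed after 5 h plating (217-fold dilution of DMSO stocks) and incubated 16 h at 37C. Viability taken as cellular ATP by CellTiter-Glo luminescence after 30 min RT; signal loss marks cytotoxicity.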

Measured: AC50

Sequence of Nuclear factor erythroid 2-related factor 2 (Homo sapiens) (Q16236 whole entry, looked up): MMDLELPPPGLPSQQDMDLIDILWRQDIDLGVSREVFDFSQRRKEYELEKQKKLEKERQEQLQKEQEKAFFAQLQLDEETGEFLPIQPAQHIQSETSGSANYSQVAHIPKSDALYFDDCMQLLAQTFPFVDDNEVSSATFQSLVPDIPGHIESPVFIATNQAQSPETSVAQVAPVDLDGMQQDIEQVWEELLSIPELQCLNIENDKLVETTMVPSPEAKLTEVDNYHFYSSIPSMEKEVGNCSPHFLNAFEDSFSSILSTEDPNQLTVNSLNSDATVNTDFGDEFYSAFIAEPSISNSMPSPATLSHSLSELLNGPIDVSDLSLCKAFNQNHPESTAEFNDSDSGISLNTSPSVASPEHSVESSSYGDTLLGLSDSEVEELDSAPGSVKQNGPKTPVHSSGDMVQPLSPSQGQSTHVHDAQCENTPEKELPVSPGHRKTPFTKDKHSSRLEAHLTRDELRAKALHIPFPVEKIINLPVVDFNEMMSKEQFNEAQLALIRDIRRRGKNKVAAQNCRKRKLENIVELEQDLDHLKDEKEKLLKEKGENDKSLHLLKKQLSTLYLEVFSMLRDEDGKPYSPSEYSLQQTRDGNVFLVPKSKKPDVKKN
Sequence of Cellular tumor antigen p53 (Homo sapiens) (P04637 whole entry, looked up): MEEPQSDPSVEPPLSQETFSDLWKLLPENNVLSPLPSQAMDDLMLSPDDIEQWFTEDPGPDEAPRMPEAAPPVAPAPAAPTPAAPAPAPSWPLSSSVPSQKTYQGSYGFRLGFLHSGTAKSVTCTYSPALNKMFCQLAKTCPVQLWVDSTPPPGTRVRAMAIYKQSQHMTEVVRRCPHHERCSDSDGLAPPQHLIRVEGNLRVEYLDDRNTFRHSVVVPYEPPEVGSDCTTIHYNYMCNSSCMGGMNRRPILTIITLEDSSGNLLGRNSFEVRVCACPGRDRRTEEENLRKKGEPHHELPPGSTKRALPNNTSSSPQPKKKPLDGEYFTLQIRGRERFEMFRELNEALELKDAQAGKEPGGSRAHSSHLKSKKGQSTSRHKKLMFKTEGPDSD
Sequence of Signal transducer and activator of transcription 3 (Homo sapiens) (P40763 whole entry, looked up): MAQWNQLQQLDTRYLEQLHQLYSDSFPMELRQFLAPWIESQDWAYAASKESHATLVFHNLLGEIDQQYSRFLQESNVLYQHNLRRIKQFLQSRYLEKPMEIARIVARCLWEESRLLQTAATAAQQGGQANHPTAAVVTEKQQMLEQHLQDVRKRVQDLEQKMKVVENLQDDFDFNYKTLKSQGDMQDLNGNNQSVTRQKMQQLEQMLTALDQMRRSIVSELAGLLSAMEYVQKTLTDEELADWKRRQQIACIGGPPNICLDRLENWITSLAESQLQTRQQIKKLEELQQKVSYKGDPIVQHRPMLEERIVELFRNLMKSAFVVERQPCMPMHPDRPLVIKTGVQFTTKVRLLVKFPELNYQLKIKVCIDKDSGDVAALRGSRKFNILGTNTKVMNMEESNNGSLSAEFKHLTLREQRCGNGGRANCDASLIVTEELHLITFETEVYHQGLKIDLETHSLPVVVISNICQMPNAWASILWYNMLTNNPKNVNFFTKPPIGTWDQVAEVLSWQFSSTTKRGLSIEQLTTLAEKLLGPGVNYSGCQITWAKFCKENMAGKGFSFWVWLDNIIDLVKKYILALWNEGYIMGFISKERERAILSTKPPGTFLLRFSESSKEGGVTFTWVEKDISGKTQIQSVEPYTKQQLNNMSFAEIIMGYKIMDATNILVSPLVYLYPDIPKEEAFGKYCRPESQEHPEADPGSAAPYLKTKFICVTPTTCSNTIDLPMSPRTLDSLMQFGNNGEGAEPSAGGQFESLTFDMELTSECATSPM

O=C(OCCCCCOC(=O)c1ccccc1)c1ccccc1
active: [1] 0.145 µM | [2] 7.25 µM | [3] 1.29 µM | [5] 1.28 µM | [6] 3 µM | [7] 1.99 µM | [9] 1.31 µM | [10] 1.07 µM | [12] 0.761 µM
not listed: [18] | [19]
inactive: all other assays above

Cc1ccc(N(C)C)cc1
active: [10] 26.6 µM
not listed: TIMP1, TIMP1 (gene 7076) | [14]
inactive: all other assays above

Oc1ccc2ccccc2c1N=Nc1ccccc1
active: [1] 1.5 µM | [2] 16.2 µM | [3] 11.4 µM | [4] 4.89 µM | [8] 2.19 µM | [10] 0.811 µM | [12] 7.84 µM
not listed: TIMP1, TIMP1 (gene 7076) | [11] | [13]
inactive: all other assays above

Cc1ccc(C)c(O)c1C
not listed: TIMP1, TIMP1 (gene 7076) | [11] | [14] | [19]
inactive: all other assays above
